Source: PubChem BioAssay (EPA / NIEHS)
Active and inactive are the calls of the source. Rule for the calls: active = hit-call score of the fitted dose curve at least 0.9, where 1 is the maximum; inactive = score below 0.9.

Tests used:
[1] = ATG_CRE_CIS: Attagene CIS-FACTORIAL HepG2 Assay for human cAMP Responsive Element (CRE) binding protein 3 (AID 2282926); settings: HepG2 CRE cis-reporter, Attagene multiplexed mRNA; actives raise or lower the signal
Method in brief: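 Human liver HepG2, transient MRTU transfection, 24 h compound exposure. Total RNA → oligo(dT) RT → PCR → 6-FAM primer extension → HpaI cut → CE. Activity called both directions vs DMSO.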

[2] = biological target: CCAAT/enhancer-binding protein beta (Homo sapiens) (UniProt P17676); experiment: ATG_C_EBP_CIS: Attagene CIS-FACTORIAL HepG2 Assay for human CCAAT/Enhancer Binding Protein (C/EBP) beta (AID 2282927); settings: HepG2 Attagene cis-factorial transcription factor reporter; actives raise or lower the signal
Method in brief: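 Endogenous transcription factor activity in human liver HepG2 cells is inferred from induction of a CEBPB-linked reporter mRNA. Exposure lasts 24 h; activity is fitted in both directions relative to DMSO.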

[3] = ATG_CMV_CIS: Attagene CIS-FACTORIAL HepG2 Assay for human CMV (Internal Marker) (AID 2282928); settings: HepG2 CMV promoter reporter, transcription factor profiling; actives raise or lower the signal;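 note: endpoint acts as a background internal control marker rather than a target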
Method in brief: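 HepG2 cells transiently transfected with multiple cis-regulated reporter units; 24 h compound exposure. Reporter mRNA quantified by RT-PCR, 6-FAM primer-extension labeling, HpaI digestion and capillary electrophoresis; bidirectional fitting against DMSO baseline.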

[4] = ATG_DR4_LXR_CIS: Attagene CIS-FACTORIAL HepG2 Assay for human Liver X Receptor (LXR), DR4 submotif (AID 2282929); settings: HepG2 Attagene DR4 cis-reporter, mRNA transcription; actives raise or lower the signal
Method in brief: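 Endogenous factor activity at a DR4 cis-element is read as reporter mRNA in transiently transfected HepG2 cells. Exposure lasts 24 h; transcripts are amplified, fluorescently labelled and sized by capillary electrophoresis, with DMSO as baseline.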

[5] = biological target: Aryl hydrocarbon receptor (Homo sapiens) (UniProt P35869); experiment: ATG_Ahr_CIS: Attagene CIS-FACTORIAL HepG2 Assay for human Aryl Hydrocarbon Receptor (Ahr) (AID 2282930); settings: HepG2 AhR cis-factorial reporter transcription; actives raise or lower the signal
Method in brief: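 Transient MRTU transfection of HepG2 → 24 h compound exposure → total RNA, oligo(dT) RT → PCR, 6-FAM extension, HpaI cut → CE fluorescence. DMSO = baseline; bidirectional curve fit.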

[6] = ATG_AP_1_CIS: Attagene CIS-FACTORIAL HepG2 Assay for human Activator Protein 1 (AP-1) (AID 2282931); settings: HepG2 Attagene cis-factorial AP-1 reporter mRNA; actives raise or lower the signal
Method in brief: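 Fluorescence of labelled PCR fragments separated by capillary electrophoresis gives reporter mRNA levels. HepG2 with transfected cis-regulated reporter units, 24 h exposure; DMSO serves as baseline for bidirectional curve fits.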

[7] = ATG_AP_2_CIS: Attagene CIS-FACTORIAL HepG2 Assay for human Activator Protein 2 (AP-2) (AID 2282932); settings: HepG2 AP-2 cis-reporter, Attagene transcription factor profiling; actives raise or lower the signal
Method in brief: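 HepG2, transient MRTU transfection, cis-regulated reporters; 24 h compound exposure; RNA isolated, RT-PCR, 6-FAM labelling, HpaI digest, CE fluorescence. DMSO = negative control/baseline, bidirectional fit.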

[8] = ATG_BRE_CIS: Attagene CIS-FACTORIAL HepG2 Assay for human Bone Morphogenetic Protein (BMP) Response Element (BRE) (AID 2282933); settings: HepG2 BMP response element reporter, Attagene transcription factor profiling; actives raise or lower the signal
Method in brief: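 After a 24 h chemical treatment, transiently transfected HepG2 cells were lysed for RNA; reporter transcripts were quantified by fluorescent RT-PCR and capillary electrophoresis, normalised to DMSO.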

[9] = biological target: Transcription factor E2F1 (Homo sapiens) (UniProt Q01094); experiment: ATG_E2F_CIS: Attagene CIS-FACTORIAL HepG2 Assay for human E2F Transcription Factor 1 (AID 2282935); settings: HepG2 Attagene cis-reporter, E2F reporter RNA transcripts; actives raise or lower the signal
Method in brief: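 Cis-element reporter mRNA induction in transiently transfected HepG2, 24 h exposure. Activity fitted in both directions relative to DMSO negative control.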

[10] = ATG_E_Box_CIS: Attagene CIS-FACTORIAL HepG2 Assay for human Enhancer Box (E-box) (AID 2282936); settings: HepG2 E-box cis-reporter transcription, actives raise or lower the signal
Method in brief: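 Cells: HepG2 (human liver), transient MRTU transfection. Exposure 24 h. RNA → oligo(dT) RT → PCR → 6-FAM label → HpaI → CE. Activity fitted both directions relative to DMSO.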

[11] = ATG_M_61_CIS: Attagene CIS-FACTORIAL HepG2 Assay for M61 Transcription Factor (Internal Marker) (AID 2282937); settings: HepG2 Attagene CIS-FACTORIAL M61 internal marker reporter; actives raise or lower the signal
Method in brief: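 This endpoint serves as an internal background control within a multiplexed HepG2 cis-reporter panel. Cells are exposed for 24 h; reporter mRNA is amplified, fluorescently labelled and sized by capillary electrophoresis, with DMSO as negative control.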

[12] = ATG_EGR_CIS: Attagene CIS-FACTORIAL HepG2 Assay for human Early Growth Response 1 (EGR1) (AID 2282938); settings: HepG2 Attagene CIS-FACTORIAL EGR reporter mRNA; actives raise or lower the signal
Method in brief: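 HepG2, transient MRTU transfection (cis promoters), 24 h compound. RNA → RT (oligo-dT) → PCR → 6-FAM labelling → HpaI cut → CE fluorescence. Bidirectional fit, DMSO baseline.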

[13] = ATG_M_19_CIS: Attagene CIS-FACTORIAL HepG2 Assay for M19 Transcription Factor (Internal Marker) (AID 2282939); settings: HepG2 Attagene CIS-FACTORIAL M19 internal marker reporter; actives raise or lower the signal
Method in brief: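 In this multiplexed cell assay, transiently transfected HepG2 reporter units report endogenous transcription-factor activity; after 24 hours of treatment, labelled reporter cDNA fragments are quantified by capillary electrophoresis and fitted bidirectionally against DMSO.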

[14] = ATG_Ets_CIS: Attagene CIS-FACTORIAL HepG2 Assay for human Erythroblast Transformation Specific (ETS) (AID 2282941); settings: HepG2 ETS cis-reporter transcription, actives raise or lower the signal
Method in brief: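 HepG2 cells transiently transfected with cis-promoter reporter transcription units were dosed for 24 h; reporter mRNA was measured by RT-PCR, 6-FAM primer extension, HpaI digestion and capillary electrophoresis, with bidirectional fitting against DMSO baseline.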

[15] = biological target: Hepatocyte nuclear factor 3-beta (Homo sapiens) (UniProt Q9Y261); experiment: ATG_FoxA2_CIS: Attagene CIS-FACTORIAL HepG2 Assay for human Forkhead box A2 (FOXA2) (AID 2282942); settings: HepG2 cis-reporter transcription factor activity, 24 h; actives raise or lower the signal
Method in brief: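 Cells: HepG2, transient multiplex reporter transfection. Exposure 24 h. Detection: reporter-specific RT-PCR, fluorescent labelling, restriction digest, capillary electrophoresis. Analysis: bidirectional curve fit, DMSO as negative control.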

[16] = ATG_FoxO_CIS: Attagene CIS-FACTORIAL HepG2 Assay for human Forkhead box O (FoxO) (AID 2282943); settings: HepG2 Attagene cis-reporter, FoxO element, mRNA; actives raise or lower the signal
Method in brief: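 HepG2, transient MRTU transfection (cis element, endogenous TFs). Dose 24 h. TriZol RNA → oligo(dT) RT → PCR → 6-FAM primer extension → HpaI cut → CE. Gain/loss vs DMSO.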

[17] = ATG_GATA_CIS: Attagene CIS-FACTORIAL HepG2 Assay for human GATA Binding Protein (AID 2282944); settings: HepG2 GATA cis-element reporter, Attagene multiplex mRNA; actives raise or lower the signal
Method in brief: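 Measures endogenous transcription factor-driven reporter mRNA in HepG2 cells transiently carrying cis-regulated constructs. 24 h dosing; RNA via oligo(dT) reverse transcription, PCR, HpaI digestion, capillary electrophoresis; fitted relative to DMSO.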

[18] = ATG_GLI_CIS: Attagene CIS-FACTORIAL HepG2 Assay for human Zinc Finger Protein GLI1 (AID 2282945); settings: HepG2, Attagene cis-factorial reporter mRNA, GLI element; actives raise or lower the signal
Method in brief: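 Bidirectional curve fits relative to DMSO, using reporter mRNA levels from RT-PCR plus capillary electrophoresis. Cells were HepG2 transiently carrying cis-regulated reporter constructs, harvested 24 h after dosing.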

[19] = ATG_ERE_CIS: Attagene CIS-FACTORIAL HepG2 Assay for Estrogen Response Element (ERE) (AID 2282940); settings: HepG2 ERE cis-reporter, Attagene RNA transcript; actives raise or lower the signal
Method in brief: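 Measuring endogenous transcription factor output, the assay doses transfected HepG2 cells for 24 hours and quantifies reporter transcripts by fluorescent RT-PCR and capillary electrophoresis, with DMSO as baseline.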

[20] = biological target: Retinoic acid receptor alpha (Homo sapiens) (UniProt P10276); experiment: ATG_DR5_RAR_CIS: Attagene CIS-FACTORIAL HepG2 Assay for human Retinoic Acid Receptor Alpha (RARE), DR5 submotif (AID 2282934); settings: HepG2 Attagene cis-factorial RARE DR5 reporter, mRNA; actives raise or lower the signal;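 for AC50: reporter responds to endogenous RAR alpha beta and gamma in HepG2 not RARA alone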
Method in brief: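 Transient MRTU transfection of HepG2; 24 h compound treatment; TriZol RNA, oligo(dT) RT, PCR, FAM labelling, capillary electrophoresis. Bidirectional fit vs DMSO. Endogenous TF activity at DR5 RARE.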

Measured: AC50

Hepatocyte nuclear factor 3-beta (Homo sapiens), sequence (Q9Y261 whole entry, looked up): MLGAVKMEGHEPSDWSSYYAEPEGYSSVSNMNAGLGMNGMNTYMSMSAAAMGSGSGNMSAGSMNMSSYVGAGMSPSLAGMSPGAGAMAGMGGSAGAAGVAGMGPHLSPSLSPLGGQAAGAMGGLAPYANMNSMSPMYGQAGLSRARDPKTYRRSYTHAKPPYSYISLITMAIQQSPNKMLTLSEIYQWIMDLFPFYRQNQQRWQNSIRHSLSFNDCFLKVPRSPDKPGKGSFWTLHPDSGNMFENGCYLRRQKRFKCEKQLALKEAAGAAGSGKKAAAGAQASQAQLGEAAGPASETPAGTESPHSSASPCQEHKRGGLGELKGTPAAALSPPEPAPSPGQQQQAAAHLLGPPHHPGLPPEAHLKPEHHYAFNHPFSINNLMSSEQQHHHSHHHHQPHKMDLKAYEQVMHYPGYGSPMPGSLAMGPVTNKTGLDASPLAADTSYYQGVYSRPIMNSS
Aryl hydrocarbon receptor (Homo sapiens), sequence (P35869 whole entry, looked up): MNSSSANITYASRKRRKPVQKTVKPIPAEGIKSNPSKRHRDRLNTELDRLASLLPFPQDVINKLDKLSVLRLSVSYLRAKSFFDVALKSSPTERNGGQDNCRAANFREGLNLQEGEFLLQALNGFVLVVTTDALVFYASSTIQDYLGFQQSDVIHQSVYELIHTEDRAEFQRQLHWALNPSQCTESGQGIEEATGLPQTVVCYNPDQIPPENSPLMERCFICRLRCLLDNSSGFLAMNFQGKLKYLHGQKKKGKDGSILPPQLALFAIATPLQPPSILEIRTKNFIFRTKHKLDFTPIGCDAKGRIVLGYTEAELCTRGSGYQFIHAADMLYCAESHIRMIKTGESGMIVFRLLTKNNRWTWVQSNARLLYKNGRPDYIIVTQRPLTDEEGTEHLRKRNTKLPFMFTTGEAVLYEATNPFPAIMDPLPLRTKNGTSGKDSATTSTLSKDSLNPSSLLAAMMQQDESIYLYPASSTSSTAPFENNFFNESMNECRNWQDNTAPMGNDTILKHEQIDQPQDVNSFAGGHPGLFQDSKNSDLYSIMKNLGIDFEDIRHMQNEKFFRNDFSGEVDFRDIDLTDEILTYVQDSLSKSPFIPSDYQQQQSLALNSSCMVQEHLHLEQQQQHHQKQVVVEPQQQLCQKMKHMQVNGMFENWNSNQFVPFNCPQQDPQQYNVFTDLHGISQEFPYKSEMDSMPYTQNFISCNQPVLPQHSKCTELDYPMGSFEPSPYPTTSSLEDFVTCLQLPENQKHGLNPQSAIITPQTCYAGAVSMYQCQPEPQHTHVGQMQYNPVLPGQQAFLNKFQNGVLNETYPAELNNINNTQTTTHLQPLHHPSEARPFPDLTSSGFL
CCAAT/enhancer-binding protein beta (Homo sapiens), sequence (P17676 whole entry, looked up): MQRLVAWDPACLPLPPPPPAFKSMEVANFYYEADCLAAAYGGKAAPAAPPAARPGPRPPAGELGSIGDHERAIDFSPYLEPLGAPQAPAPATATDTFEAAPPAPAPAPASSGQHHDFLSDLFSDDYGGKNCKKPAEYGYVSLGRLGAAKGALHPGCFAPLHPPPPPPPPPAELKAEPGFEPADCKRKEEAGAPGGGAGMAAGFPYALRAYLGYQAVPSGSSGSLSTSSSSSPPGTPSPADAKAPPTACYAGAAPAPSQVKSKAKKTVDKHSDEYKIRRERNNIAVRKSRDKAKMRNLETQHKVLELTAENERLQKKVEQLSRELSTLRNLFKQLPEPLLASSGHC
Retinoic acid receptor alpha (Homo sapiens), sequence (P10276 whole entry, looked up): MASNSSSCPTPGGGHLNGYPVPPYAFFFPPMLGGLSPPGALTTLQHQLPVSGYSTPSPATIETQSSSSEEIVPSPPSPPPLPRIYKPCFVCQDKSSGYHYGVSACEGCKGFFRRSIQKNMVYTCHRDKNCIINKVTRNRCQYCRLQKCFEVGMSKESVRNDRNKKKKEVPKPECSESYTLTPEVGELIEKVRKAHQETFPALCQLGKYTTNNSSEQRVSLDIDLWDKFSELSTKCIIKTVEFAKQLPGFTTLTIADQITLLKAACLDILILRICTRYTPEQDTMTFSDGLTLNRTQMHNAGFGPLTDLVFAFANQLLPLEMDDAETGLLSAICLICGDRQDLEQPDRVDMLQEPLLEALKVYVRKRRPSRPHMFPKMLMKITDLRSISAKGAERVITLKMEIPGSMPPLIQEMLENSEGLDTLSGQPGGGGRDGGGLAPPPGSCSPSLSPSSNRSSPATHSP
Transcription factor E2F1 (Homo sapiens), sequence (Q01094 whole entry, looked up): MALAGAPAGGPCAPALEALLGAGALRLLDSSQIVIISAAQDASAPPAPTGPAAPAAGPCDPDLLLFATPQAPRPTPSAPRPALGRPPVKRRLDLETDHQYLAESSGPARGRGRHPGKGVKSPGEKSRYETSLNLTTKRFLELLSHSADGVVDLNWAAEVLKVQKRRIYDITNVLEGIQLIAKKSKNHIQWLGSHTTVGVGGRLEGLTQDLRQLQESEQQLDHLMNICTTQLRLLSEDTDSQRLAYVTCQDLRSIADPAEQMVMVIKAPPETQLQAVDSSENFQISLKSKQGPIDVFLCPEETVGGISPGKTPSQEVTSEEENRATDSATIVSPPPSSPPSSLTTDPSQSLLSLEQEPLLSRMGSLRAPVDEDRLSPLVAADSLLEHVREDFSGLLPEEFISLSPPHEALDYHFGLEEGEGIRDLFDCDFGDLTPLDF

NC(=O)O
not listed: [19] | [20]
inactive: all other assays above

CC12CC1(C)C(=O)N(c1cc(Cl)cc(Cl)c1)C2=O (stereo not given)
not listed: [13] | [19] | [20]
inactive: all other assays above

CCC[CH2][Sn]([CH2]CCC)([CH2]CCC)[O]C(=O)c1ccccc1
active: [2] 0.0581 µM | [8] 0.218 µM | [19] 0.0334 µM
not listed: [18] | [20]
inactive: all other assays above

CCC(C)(C)c1ccc(O)c(C(C)(C)CC)c1
active: [3] 11.1 µM | [4] 4.91 µM | [6] 12.8 µM | [20] 5.73 µM
not listed: [11]
inactive: all other assays above

Cc1ccccc1C(=O)Nc1cccc(OC(C)C)c1
active: [3] 61.9 µM | [4] 158 µM
not listed: [20]
inactive: all other assays above

C=C(C)C#N
not listed: [11] | [13]
inactive: all other assays above

Fc1ccc(C2(Cn3cncn3)OC2c2ccccc2Cl)cc1 (stereo not given)
active: [5] 13.3 µM | [8] 69.9 µM
not listed: [13] | [18] | [19]
inactive: all other assays above

CCc1ccccc1C
not listed: [11]
inactive: all other assays above

CC(C)C1CCC(Cc2ccc(Cl)cc2)C1(O)Cn1cncn1 (stereo not given)
active: [4] 18.1 µM | [5] 3.08 µM | [6] 17.5 µM | [8] 11 µM
not listed: [11] | [19]
inactive: all other assays above

COC(=O)c1sccc1S(=O)(=O)NC(=O)Nc1nc(C)nc(OC)n1
active: [19] 47.4 µM
not listed: [7]
inactive: all other assays above

CCSC(C)CC1CC(=O)C(C(CC)=NOC/C=C/Cl)=C(O)C1 (stereo not given)
active: [5] 28.4 µM
not listed: [7]
inactive: all other assays above

CC1(C)Cc2cccc(O)c2O1
not listed: [7] | [13]
inactive: all other assays above

O=[N+]([O-])c1ccc2c3c(cccc13)CC2
not listed: [5] | [7]
inactive: all other assays above

O=P(O)(O)CN(CP(=O)(O)O)CP(=O)(O)O
not listed: [7] | [11] | [18]
inactive: all other assays above

ClCc1cccnc1
active: [1] 57 µM | [12] 58.6 µM | [14] 81.3 µM
not listed: [7] | [13] | [19] | [20]
inactive: all other assays above
